Test results taken from ChEMBL document CHEMBL3988442, “University of Dundee, Small-Polar-MMV Screening Library” (2021).
For some assays here: Potency and affinity values are given separately.

Legend:
Parameters in all cases: scale not given: direction of the effect not stated beside the values
[1] = target: Protein translocase subunit SecA (Escherichia coli (strain K12)) (UniProt P10408); test: Assay to Identify E. coli SecA ATPase Inhibitors; format: functional; details: 30 µM
[2] = target: T1, Ubiquitin-activating enzyme e1, putative (Leishmania donovani (strain BPK282A1)) (UniProt E9BSI1); test: Leishmania donovani Ubiquitin Activating Enzyme (LdE1); format: functional; details: 30 µM
T1 sequence (whole entry): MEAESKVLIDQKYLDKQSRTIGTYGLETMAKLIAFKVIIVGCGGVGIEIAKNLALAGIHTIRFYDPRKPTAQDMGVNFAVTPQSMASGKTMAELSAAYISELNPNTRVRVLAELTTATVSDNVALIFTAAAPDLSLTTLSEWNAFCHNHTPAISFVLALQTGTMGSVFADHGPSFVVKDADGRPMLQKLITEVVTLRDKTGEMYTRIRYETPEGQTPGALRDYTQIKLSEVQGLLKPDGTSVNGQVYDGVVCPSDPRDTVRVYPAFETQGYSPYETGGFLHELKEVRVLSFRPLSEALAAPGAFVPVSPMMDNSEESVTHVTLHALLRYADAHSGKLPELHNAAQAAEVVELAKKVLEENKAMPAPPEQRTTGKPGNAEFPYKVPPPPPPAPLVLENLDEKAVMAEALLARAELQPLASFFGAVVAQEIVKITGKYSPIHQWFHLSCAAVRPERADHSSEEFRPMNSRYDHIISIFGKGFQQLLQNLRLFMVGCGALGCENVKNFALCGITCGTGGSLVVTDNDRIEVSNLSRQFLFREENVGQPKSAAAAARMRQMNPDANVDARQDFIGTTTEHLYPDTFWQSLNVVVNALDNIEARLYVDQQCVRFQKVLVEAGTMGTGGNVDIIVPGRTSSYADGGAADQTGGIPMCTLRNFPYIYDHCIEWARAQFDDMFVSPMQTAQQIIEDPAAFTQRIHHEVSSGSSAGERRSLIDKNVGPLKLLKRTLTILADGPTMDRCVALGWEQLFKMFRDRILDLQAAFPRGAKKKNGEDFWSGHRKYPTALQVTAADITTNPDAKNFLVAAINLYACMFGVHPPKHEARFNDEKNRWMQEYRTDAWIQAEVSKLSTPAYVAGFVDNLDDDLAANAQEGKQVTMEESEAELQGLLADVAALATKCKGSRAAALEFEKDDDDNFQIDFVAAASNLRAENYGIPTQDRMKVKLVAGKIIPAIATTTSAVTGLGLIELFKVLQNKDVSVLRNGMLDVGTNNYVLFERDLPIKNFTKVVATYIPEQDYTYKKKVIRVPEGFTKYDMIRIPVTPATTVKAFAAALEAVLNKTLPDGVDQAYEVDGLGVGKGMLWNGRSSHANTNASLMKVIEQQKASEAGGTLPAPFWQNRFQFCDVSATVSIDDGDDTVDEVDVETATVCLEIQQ

[3] = target: Sialic acid-binding Ig-like lectin 9 (Homo sapiens) (UniProt Q9Y336); test: Hs-Siglec9 ALPHAscreen SOP 20170721; details: 10 µM
Sequence of Sialic acid-binding Ig-like lectin 9 (Homo sapiens) (Q9Y336 whole entry): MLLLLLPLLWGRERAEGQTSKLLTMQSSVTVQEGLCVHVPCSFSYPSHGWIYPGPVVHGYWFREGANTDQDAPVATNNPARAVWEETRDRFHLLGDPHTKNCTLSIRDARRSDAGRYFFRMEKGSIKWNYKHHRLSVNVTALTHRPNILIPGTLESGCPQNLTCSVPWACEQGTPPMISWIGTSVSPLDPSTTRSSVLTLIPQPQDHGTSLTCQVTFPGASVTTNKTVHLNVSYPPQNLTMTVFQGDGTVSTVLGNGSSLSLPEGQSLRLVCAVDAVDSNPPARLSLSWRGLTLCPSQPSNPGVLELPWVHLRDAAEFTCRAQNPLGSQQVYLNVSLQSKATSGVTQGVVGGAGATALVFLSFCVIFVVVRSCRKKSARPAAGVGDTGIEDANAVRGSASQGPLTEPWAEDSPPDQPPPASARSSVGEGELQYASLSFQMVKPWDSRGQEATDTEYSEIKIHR

Trypanosoma cruzi = test: Trypanosoma cruzi phosphomannomutase and mannose-1-phosphate guanylyltransferase assay; format: functional; details: 10 µM
[4] = target: T2, Arginase-2, mitochondrial (Homo sapiens) (UniProt P78540); test: in vitro enzyme assay to detect the production of urea directly proportional to the activity of Arginase II; format: functional; details: 33.3 µM; also: in the data most compounds retested in dose-response had high values
T2 sequence (whole entry): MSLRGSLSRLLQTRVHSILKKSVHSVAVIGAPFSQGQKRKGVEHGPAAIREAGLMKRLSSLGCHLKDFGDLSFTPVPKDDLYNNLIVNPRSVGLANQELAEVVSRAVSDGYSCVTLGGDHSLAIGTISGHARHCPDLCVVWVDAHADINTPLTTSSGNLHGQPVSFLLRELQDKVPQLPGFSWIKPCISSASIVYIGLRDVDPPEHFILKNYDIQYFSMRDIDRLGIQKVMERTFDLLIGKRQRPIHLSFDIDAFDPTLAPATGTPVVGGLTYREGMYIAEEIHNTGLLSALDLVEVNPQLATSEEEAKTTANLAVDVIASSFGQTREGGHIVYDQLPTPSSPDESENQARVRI

[5] = target: T3, Proteasome subunit beta (Trypanosoma cruzi) (UniProt O96673); test: Trypanosoma cruzi proteasome chymotrypsin-like activity (TcProtChymo) assay.; also: in the data most compounds retested in dose-response had high values; format: functional; details: 9.37 µM
T3 sequence (whole entry): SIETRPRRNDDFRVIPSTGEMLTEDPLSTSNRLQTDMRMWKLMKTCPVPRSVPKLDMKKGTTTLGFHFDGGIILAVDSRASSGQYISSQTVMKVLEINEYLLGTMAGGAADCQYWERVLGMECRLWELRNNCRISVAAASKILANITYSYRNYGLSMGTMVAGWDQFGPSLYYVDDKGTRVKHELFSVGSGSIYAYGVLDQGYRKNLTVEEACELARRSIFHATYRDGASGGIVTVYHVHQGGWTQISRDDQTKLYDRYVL

Homo sapiens = species: Homo sapiens; test: To identify inhibition of the IFN signalling (Jak-Stat) pathway via expression of an eGFP reporter gene under the control of an IFN-stimulated response element (ISRE) containing MxA promoter.; format: functional; details: 30 µM
[6] = target: T4, Tyrosyl-tRNA synthetase, putative (Trypanosoma cruzi (strain CL Brener)) (UniProt Q4DSP6); test: Trypanosoma cruzi tyrosyl tRNA synthetase (TcYRS) _High Tyrosine SOP; format: functional; details: 30 µM; also: in the data most compounds retested in dose-response had high values
T4 sequence (whole entry): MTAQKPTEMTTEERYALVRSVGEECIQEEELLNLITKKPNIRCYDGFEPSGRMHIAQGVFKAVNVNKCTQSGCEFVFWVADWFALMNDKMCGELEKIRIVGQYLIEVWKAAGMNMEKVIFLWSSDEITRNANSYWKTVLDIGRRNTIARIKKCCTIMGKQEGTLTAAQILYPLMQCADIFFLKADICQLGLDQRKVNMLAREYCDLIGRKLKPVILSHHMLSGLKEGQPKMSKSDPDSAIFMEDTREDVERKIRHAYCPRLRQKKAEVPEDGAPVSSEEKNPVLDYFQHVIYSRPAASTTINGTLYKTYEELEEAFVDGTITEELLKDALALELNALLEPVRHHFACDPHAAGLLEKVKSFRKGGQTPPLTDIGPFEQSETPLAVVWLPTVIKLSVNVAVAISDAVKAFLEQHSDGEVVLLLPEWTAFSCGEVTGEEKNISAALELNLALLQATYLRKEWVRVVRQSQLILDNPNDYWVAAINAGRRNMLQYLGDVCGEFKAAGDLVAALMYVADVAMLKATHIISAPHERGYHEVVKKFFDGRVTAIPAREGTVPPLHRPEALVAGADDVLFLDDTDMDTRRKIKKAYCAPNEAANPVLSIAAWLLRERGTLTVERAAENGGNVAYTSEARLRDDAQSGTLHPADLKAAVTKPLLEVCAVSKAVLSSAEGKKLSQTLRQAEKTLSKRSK

[7] = target: T4, Tyrosyl-tRNA synthetase, putative (Trypanosoma cruzi (strain CL Brener)); test: Trypanosoma cruzi tyrosyl tRNA synthetase (TcYRS) SOP; format: functional; details: 30 µM
[8] = target: Chromo domain-containing protein 1 (Saccharomyces cerevisiae (strain ATCC 204508 / S288c) (Baker's yeast)) (UniProt P32657); test: ScCHD-1 Enzyme Inhibition Assay; format: functional; details: 30 µM; also: in the data most compounds retested in dose-response had high values
Sequence of Chromo domain-containing protein 1 (Saccharomyces cerevisiae (strain ATCC 204508 / S288c) (Baker's yeast)) (P32657 whole entry, the tested form may be a part): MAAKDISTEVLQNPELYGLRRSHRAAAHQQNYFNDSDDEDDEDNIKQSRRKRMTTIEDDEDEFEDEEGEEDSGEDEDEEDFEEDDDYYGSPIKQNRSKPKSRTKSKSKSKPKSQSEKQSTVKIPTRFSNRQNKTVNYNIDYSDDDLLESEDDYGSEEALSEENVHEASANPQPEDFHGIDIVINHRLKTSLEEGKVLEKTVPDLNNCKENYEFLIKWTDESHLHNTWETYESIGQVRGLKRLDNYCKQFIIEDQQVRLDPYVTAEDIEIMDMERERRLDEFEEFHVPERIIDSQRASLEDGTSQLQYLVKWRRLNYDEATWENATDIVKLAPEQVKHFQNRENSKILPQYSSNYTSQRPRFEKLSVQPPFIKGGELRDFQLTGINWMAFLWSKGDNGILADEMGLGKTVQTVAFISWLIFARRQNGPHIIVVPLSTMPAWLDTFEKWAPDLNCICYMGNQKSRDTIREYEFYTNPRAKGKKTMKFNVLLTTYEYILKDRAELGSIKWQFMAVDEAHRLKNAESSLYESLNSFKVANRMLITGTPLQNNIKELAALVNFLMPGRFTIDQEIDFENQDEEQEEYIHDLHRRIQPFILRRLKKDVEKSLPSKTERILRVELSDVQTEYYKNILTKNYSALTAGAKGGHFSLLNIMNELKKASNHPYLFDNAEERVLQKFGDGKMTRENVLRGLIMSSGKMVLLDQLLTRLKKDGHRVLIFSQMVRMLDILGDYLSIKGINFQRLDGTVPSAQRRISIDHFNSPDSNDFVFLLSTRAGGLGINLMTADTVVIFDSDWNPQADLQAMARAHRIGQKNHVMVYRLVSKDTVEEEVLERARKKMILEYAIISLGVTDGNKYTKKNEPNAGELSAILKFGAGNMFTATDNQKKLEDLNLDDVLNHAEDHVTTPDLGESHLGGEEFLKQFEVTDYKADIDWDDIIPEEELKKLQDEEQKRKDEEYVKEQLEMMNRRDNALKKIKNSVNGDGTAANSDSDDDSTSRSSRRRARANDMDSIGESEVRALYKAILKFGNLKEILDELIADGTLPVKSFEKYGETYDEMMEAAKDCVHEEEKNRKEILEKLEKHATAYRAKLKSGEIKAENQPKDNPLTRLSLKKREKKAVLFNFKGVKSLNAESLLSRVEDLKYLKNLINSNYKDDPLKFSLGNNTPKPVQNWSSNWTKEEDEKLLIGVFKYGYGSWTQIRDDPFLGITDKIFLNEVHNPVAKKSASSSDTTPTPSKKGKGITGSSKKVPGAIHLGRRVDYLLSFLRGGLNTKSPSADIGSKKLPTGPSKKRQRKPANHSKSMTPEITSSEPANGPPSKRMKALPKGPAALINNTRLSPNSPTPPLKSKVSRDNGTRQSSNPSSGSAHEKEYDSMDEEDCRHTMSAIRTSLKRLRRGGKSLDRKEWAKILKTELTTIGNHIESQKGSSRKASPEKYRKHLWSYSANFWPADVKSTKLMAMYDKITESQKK

Sequence of Protein translocase subunit SecA (Escherichia coli (strain K12)) (P10408 whole entry): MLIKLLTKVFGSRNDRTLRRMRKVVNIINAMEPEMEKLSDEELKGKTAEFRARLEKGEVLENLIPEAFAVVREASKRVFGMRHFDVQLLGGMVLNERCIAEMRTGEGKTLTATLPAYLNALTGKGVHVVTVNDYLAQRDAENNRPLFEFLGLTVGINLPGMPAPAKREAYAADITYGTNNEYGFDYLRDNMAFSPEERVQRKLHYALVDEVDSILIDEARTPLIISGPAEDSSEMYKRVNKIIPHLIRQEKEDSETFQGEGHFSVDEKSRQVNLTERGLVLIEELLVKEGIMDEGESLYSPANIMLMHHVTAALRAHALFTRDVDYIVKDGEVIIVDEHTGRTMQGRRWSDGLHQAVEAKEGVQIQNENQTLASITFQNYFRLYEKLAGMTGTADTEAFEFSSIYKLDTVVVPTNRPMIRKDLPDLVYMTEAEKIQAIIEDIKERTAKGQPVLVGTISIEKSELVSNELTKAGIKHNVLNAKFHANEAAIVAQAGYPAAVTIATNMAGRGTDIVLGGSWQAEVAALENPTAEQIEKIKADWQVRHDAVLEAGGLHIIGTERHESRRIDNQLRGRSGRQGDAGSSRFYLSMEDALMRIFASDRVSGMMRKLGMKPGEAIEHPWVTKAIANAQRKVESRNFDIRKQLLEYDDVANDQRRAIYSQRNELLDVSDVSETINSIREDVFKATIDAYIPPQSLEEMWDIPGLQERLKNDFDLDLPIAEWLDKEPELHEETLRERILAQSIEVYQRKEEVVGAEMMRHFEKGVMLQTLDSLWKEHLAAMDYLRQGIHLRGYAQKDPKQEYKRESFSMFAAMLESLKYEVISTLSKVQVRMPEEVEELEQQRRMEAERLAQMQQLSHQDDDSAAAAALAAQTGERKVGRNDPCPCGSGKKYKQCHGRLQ

| Compound | Percent Effect [1] [%] | Percent Effect [2] [%] | Percent Effect [3] [%] | Percent Effect (Trypanosoma cruzi) [%] | Percent Effect [4] [%] | Percent Effect [5] [%] | Percent Effect (Homo sapiens) [%] | Percent Effect [6] [%] | Percent Effect [7] [%] | Percent Effect [8] [%] |
| --- | --- | --- | --- | --- | --- | --- | --- | --- | --- | --- |
| Cc1cc(C)n(CC2CN(Cc3nc(-c4ccco4)no3)CCO2)n1 (stereo not given) | -4.45 | 23.4 | 7.28 | 5.78 | 1.43 | 8.25 | 12.5 | 5.88 | 23.5 | -11.8 |
| CCc1nccn1C1CCCN(C(=O)Cc2ccc(OC)c(F)c2)C1 (stereo not given) | -7.36 | 16 | 14.5 | -1.21 | 1.77 | 7.38 | 13 | 6.84 | 10.3 | -9.19 |
| O=C(NCc1cc(O)ncn1)C1COc2ccccc2C1 (stereo not given) | -3.59 | 10.8 | 17.9 | 3.59 | 12.9 | 13 | 9.77 | 5.85 | 17.1 | -2.86 |
| Cn1ccc(CN2CCC(NC(=O)NC3CCCCC3)CC2)cc1=O | -2.35 | 10.3 | 10.4 | -2.16 | 6.15 | -1.28 | 27.9 | 4.31 | 10.8 | -1.97 |
| Cn1ccnc1CN1CCOCC(Cc2ccccn2)C1 (stereo not given) | -3.37 | 6.67 | 0.649 | -4.14 | 5.75 | 11.3 | 8.81 | 1.06 | 10 | -19.9 |
| Cc1cc(CN(C)C(=O)c2ccc(C(F)(F)F)nc2)no1 | -1.51 | -2.67 | 3.03 | -3.61 | 3.1 | 1.27 | -6.24 | -1.58 | 5.13 | 14.8 |
| Cc1ccccc1-c1cncc(C2CCN(C(C)C)CC2)n1 | -10.1 | 12 | 6.88 | 3.55 | -1.77 | 8.37 | -7.37 | 7.41 | 17.5 | -27.9 |
| O=C1COC2(CCN(C(=O)c3ccco3)CC2)CN1Cc1ccccn1 | -3.84 | 16.9 | 2.04 | 0 | 5.48 | 8.84 | -15.4 | 11.6 | 20 | -5.91 |
| CC(=O)N1[C@@H](C(=O)NCC2CC2)C[C@@H]2CN(Cc3ccco3)C[C@@H]21 | -0.254 | 22.1 | -5.46 | -0.938 | 3.2 | 12.1 | 9.99 | 3.87 | 7.5 | -7.56 |
| Cc1ccc(CN2CCCn3c(nc(CN4CCCC4)cc3=O)C2)s1 | -4.72 | 3.9 | -1.12 | -2.82 | -2.02 | 2.38 | -18.4 | 0.526 | 7.69 | 3.51 |
| CNc1nc(C2CCCN2C(C)=O)nc2c1CCN(CC1CC1)C2 (stereo not given) | -3.68 | 9.33 | 5.24 | -0.197 | 0.885 | 12.2 | 6.58 | 3.17 | 10 | -22.7 |
| Cc1ccccc1CC(=O)N(C)C1CCCC1 | -3.46 | 13.3 | -5.48 | -4.62 | 3.1 | 16.2 | 17 | 3.68 | 7.69 | -11.3 |
| COc1ccccc1CCN(C)C(=O)NC(C)c1nncn1C (stereo not given) | -6.85 | 10.7 | 12.9 | -1.21 | 0 | 16.2 | -2.26 | 2.63 | 5.13 | -8.54 |
| COc1ccc(OC)c(Sc2ncccc2C(=O)N(C)CCC#N)c1 | -2.48 | 16.9 | -3.09 | 0.75 | 0 | 15.5 | 32.7 | 4.83 | 10 | -12.2 |
| Cn1ccnc1CN1CCCC1c1noc(C2CC2)n1 (stereo not given) | -1.78 | 0 | -0.931 | 0 | 1.33 | 6.19 | -3.87 | 5.79 | 10.3 | -4.32 |
| CC(C)c1cc(NC(=O)CN2CCC(N3CCCCC3)CC2)on1 | -2.28 | 20.8 | 11.8 | 6.53 | -1.43 | 9.3 | -6.15 | 11.8 | 32.9 | -5.62 |
| CCn1cc(CN2CCCC(c3[nH]ncc3S(C)(=O)=O)C2)cn1 (stereo not given) | -3.37 | 14.7 | 8.19 | 2.56 | -0.885 | 7.55 | -4.1 | 4.23 | 15 | -23.9 |
| Cc1cnn(CC2CCCCN2C(=O)c2cc(Cl)c[nH]2)c1 (stereo not given) | -3.19 | 20.8 | 10.9 | 6.53 | -5.53 | 6.67 | 15.7 | 5.88 | 23.5 | -9.18 |
| COc1ccc(CNCc2ccnc(N3CCCCC3)c2)cc1OC | -2.73 | -2.56 | 3.59 | 4.22 | 2.87 | -1.62 | 25.8 | 3.35 | 1.21 | -2.92 |
| Cc1noc(C2CCN(C(=O)c3ccc(NC4CC4)nc3)CC2)n1 | -3.73 | 20.5 | -12.9 | 4.6 | 1.64 | 11.3 | 11.4 | 2.39 | 20.5 | -6.59 |
| CCc1cc(O)nc(C2CCCN2C(=O)c2cc(C)no2)n1 (stereo not given) | -0.0921 | 17.3 | -12.2 | -2.76 | -2.65 | 11.3 | 20.5 | -2.12 | 5 | -14.2 |
| CCc1nc(C2CCCN2C(=O)c2ccc3c(c2)nc(C)n3C)no1 (stereo not given) | -0.423 | -2.67 | 4.72 | -2.41 | 1.77 | 3.31 | 7.34 | 1.58 | 0 | -6.99 |
| CCOCC1CC2(CCN(C(=O)c3ccccn3)CC2)CO1 (stereo not given) | -5.71 | -1.3 | 4.48 | -0.876 | -3.64 | 9.44 | -3.04 | 1.58 | 2.56 | -2.76 |
